According to the supplement of paper PMC9023506:
Counter-ions that a name gives are not always drawn.

Test system: Danio rerio larvae (5 dpf)
Assay: optomotor response to blue moving lines, difference vs DMSO (percentage points (treated minus DMSO)); higher = more of the behaviour than the DMSO vehicle control
Settings: 10 µM; exposure time: 3 h pre-incubation + 3 h imaging
Description: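 5-dpf wild-type zebrafish larvae were imaged in 96-well plates. They were treated with 190 Tocris FDA-approved drugs at 10 µM (1 µl/ml DMSO) for 3 h before and 3 h during imaging at 28.5 °C, 48 larvae per drug. Automated image analysis gave % time moving and optomotor responses. Values are drug group mean minus DMSO vehicle mean (n=844), in percentage points, for 10 behaviours.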

Structure (SMILES)	optomotor response to blue moving lines
Nc1nc2[nH]cc(CCc3ccc(C(=O)N[C@@H](CCC(=O)O)C(=O)O)cc3)c2c(=O)[nH]1 [Pemetrexed]	1.87
CCCC1O[C@@H]2C[C@H]3[C@@H]4CCC5=CC(=O)C=C[C@]5(C)[C@H]4[C@@H](O)C[C@]3(C)[C@]2(C(=O)CO)O1 (stereo not given in full) [Budesonide]	2.29
Cc1nc(Nc2ncc(C(=O)Nc3c(C)cccc3Cl)s2)cc(N2CCN(CCO)CC2)n1 [Dasatinib]	-13.1
CS(=O)(=O)CCNCc1ccc(-c2ccc3ncnc(Nc4ccc(OCc5cccc(F)c5)c(Cl)c4)c3c2)o1 [Lapatinib]	6.39
CC(C)Nc1cccnc1N1CCN(C(=O)c2cc3cc(NS(C)(=O)=O)ccc3[nH]2)CC1 [Delavirdine mesylate]	-0.42
COc1cc2nc(N3CCN(C(=O)c4ccco4)CC3)nc(N)c2cc1OC [Prazosin hydrochloride]	0.0687
CCCCNc1cc(C(=O)O)cc(S(N)(=O)=O)c1Oc1ccccc1 [Bumetanide]	3.8
Clc1ccc2nsnc2c1NC1=NCCN1 [Tizanidine hydrochloride]	3.61
CC(C)c1nc(CN(C)C(=O)N[C@H](C(=O)N[C@@H](Cc2ccccc2)C[C@H](O)[C@H](Cc2ccccc2)NC(=O)OCc2cncs2)C(C)C)cs1 [Ritonavir]	-11.8
CCCCC(=O)N(Cc1ccc(-c2ccccc2-c2nnn[nH]2)cc1)[C@H](C(=O)O)C(C)C [Valsartan]	6.89
CC(C)(C#N)c1cc(Cn2cncn2)cc(C(C)(C)C#N)c1 [Anastrozole]	-5.16
CN(C)CCC[C@@]1(c2ccc(F)cc2)OCc2cc(C#N)ccc21 [Escitalopram oxalate]	1.97
CC(C)COCC(CN(Cc1ccccc1)c1ccccc1)N1CCCC1 (stereo not given) [Bepridil hydrochloride]	7.44
Nc1ncn([C@H]2C[C@H](O)[C@@H](CO)O2)c(=O)n1 [Decitabine]	-0.954
Cc1cccc(CN2CCN(C(c3ccccc3)c3ccc(Cl)cc3)CC2)c1 (stereo not given) [Meclizine dihydrochloride]	-6.39
CCOc1nc2cccc(C(=O)O)c2n1Cc1ccc(-c2ccccc2-c2noc(=O)[nH]2)cc1 [Azilsartan]	7.48
Clc1ccccc1C(c1ccccc1)(c1ccccc1)n1ccnc1 [Clotrimazole]	14.5
CC(=O)O[C@H]1C(=O)[C@@]2(C)[C@H]([C@H](OC(=O)c3ccccc3)[C@]3(O)C[C@H](OC(=O)[C@H](O)[C@@H](NC(=O)c4ccccc4)c4ccccc4)C(C)=C1C3(C)C)[C@]1(OC(C)=O)CO[C@@H]1C[C@@H]2O [Taxol]	-0.599
Cc1nnc(C(C)C)n1C1C[C@H]2CC[C@@H](C1)N2CC[C@H](NC(=O)C1CCC(F)(F)CC1)c1ccccc1 (stereo in doubt) [Maraviroc]	-0.85
COc1ccccc1OCCNCC(O)COc1cccc2[nH]c3ccccc3c12 (stereo not given) [Carvedilol]	-0.112

Structure (SMILES)	optomotor response to blue moving lines
N#Cc1ccc2[nH]cc(CCCCN3CCN(c4ccc5oc(C(N)=O)cc5c4)CC3)c2c1 [Vilazodone hydrochloride]	-5.66
CCOC(=O)c1ncn2c1CN(C)C(=O)c1cc(F)ccc1-2 [Flumazenil]	11.4
OCCN(CCO)c1nc(N2CCCCC2)c2nc(N(CCO)CCO)nc(N3CCCCC3)c2n1 [Dipyridamole]	-5.39
CCCN(CCC)S(=O)(=O)c1ccc(C(=O)O)cc1 [Probenecid]	2.07
CC(C)(C(=O)c1cccnc1)c1cccnc1 [Metyrapone]	-8.19
CCOC(=O)N1CCC(=C2c3ccc(Cl)cc3CCc3cccnc32)CC1 [Loratidine]	6.09
C=C1[C@H](CO)[C@@H](O)C[C@@H]1n1cnc2c(=O)[nH]c(N)nc21 [Entecavir]	11.4
Nc1ncn([C@@H]2O[C@H](CO)[C@@H](O)[C@H]2O)c(=O)n1 [5-Azacytidine]	8.76
COc1cc([C@@H]2c3cc4c(cc3[C@@H](O[C@@H]3O[C@@H]5CO[C@@H](C)O[C@H]5[C@H](O)[C@H]3O)[C@H]3COC(=O)[C@H]23)OCO4)cc(OC)c1O [Etoposide]	6.33
CN/C(=N\CCSCc1nc[nH]c1C)NC#N [Cimetidine]	4.9
Cc1c(-c2ccc(O)cc2)n(Cc2ccc(OCCN3CCCCCC3)cc2)c2ccc(O)cc12 [Bazedoxifene acetate]	1.43
CC(CCc1ccc(O)cc1)NCCc1ccc(O)c(O)c1 (stereo not given) [Dobutamine hydrochloride]	-11.2
CC[C@H]1OC(=O)[C@H](C)[C@@H](O[C@H]2C[C@@](C)(OC)[C@@H](O)[C@H](C)O2)[C@H](C)[C@@H](O[C@@H]2O[C@H](C)C[C@H](N(C)C)[C@H]2O)[C@](C)(O)C[C@@H](C)CN(C)[C@H](C)[C@@H](O)[C@]1(C)O [Azithromycin]	-9.61
CCCCCCCCc1ccc(CCC(N)(CO)CO)cc1	-1.76
CNS(=O)(=O)Cc1ccc2[nH]cc(CCN(C)C)c2c1 [Sumatriptan succinate]	-3.13
O=C(O[C@@H]1C[C@@H]2C[C@H]3C[C@H](C1)N2CC3=O)c1c[nH]c2ccccc12 [Dolasetron mesylate]	0.622
NS(=O)(=O)c1cc2c(cc1Cl)NC(C1CC3C=CC1C3)NS2(=O)=O (stereo not given) [Cyclothiazide]	-7.83
NC(=O)OCC(COC(N)=O)c1ccccc1 [Felbamate]	-1.4
CC1=Nc2ccc(Cl)cc2S(=O)(=O)N1 [Diazoxide]	0.0367
CC(C)c1ccc2oc3nc(N)c(C(=O)O)cc3c(=O)c2c1 [Amlexanox]	5.97
